Laboratory results taken from PubChem BioAssay AID624267 (The Scripps Research Institute Molecular Screening Center, 2012).
In all, about 360,000 compounds went through this assay and about 1,400 (0.39%) were called active. Rule as the data show it: active = inhibition above about 21%; inactive = the rest. Many of the other results were omitted from the sample, so actives are more common in it than they were.

molecular target: Receptor-interacting serine/threonine-protein kinase 2 (Homo sapiens) (UniProt O43353); assay: NOD2-RIPK2 binding disruptors in cells, primary screen, fluorescence, CHO cells, BLA complementation (AID 624267); conditions: CHO BLA complementation NOD2-RIPK2, CCF4 ratio; at 4.98 µM; active compounds read high;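 also: 0% = vehicle only and 100% = reference blocker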
Sequence (O43353 whole entry, looked up): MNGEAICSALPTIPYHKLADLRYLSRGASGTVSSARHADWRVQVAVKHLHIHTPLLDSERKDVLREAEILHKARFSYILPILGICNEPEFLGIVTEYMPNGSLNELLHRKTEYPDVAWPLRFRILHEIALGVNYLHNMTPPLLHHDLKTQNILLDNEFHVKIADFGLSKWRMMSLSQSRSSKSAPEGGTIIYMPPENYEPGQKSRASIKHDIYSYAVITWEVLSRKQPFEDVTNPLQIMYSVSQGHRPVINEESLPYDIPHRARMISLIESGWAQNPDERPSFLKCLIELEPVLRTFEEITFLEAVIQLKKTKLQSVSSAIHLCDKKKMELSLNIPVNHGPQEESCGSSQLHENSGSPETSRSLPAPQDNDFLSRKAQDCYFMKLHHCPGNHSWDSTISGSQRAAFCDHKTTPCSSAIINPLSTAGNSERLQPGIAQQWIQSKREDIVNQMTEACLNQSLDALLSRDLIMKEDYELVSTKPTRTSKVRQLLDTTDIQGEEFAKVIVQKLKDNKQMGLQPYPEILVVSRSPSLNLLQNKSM

inhibition, active:
O=[N+]([O-])c1ccc(N/N=C/c2ccccc2)cc1 24.8%, COc1ccc(NC(=O)/C(Cl)=C(/Cl)S(=O)Cc2ccc(C)cc2)cn1 (centres undefined) 95.1%, O[C@H]1C[C@H](c2ccc(Cl)cc2)N(Cc2cccs2)C[C@@H]1n1cc(C2CC2)nn1 21.6%, COc1ccccc1CSc1ncc(-c2ccc([N+](=O)[O-])cc2)[nH]1 29.2%, CCOc1ccc(C2=CC(c3ccccc3)n3ncnc3N2)cc1 (centres undefined) 42.2%, Cc1cccc(CS(=O)(=O)c2ncc(Cl)c(C(=O)Nc3ccc(F)cc3)n2)c1 95.7%, COc1ccc(C2=CC(c3cccc(OC)c3)n3nnnc3N2)cc1 (centres undefined) 26.8%, O=C(Nc1ccccc1)c1nnsc1S(=O)(=O)c1ccc(Cl)cc1 56.9%, O=C1c2cccc3c([N+](=O)[O-])ccc(c23)C(=O)N1CC1CCCO1 (centres undefined) 80.1%, O=C(/C=C/Sc1ncn[nH]1)c1ccc(Cl)cc1 21.3%, Cc1nn(C)cc1N1C(=O)c2cccc3c(N)ccc(c23)C1=O 24.3%, O=C(NC1=CC(=O)c2ccccc2C1=O)c1ccccc1 60.6%, O=C(CNC(=O)OCc1ccccc1)Oc1cc2oc(=O)cc(-c3ccccc3)c2cc1Cl 52.2%, CCN(CC)CCCC(C)n1c2nc(=O)[nH]c(=O)c-2nc2cc(Cl)ccc21 (centres undefined) 31.2%, CC[C@H]1CN2CCc3cc(OC)c(OC)cc3[C@@H]2C[C@@H]1C[C@H]1NCCc2cc(OC)c(OC)cc21 23.9%, O=C(Nc1ccccc1Cl)/C(Cl)=C(\Cl)S(=O)c1ccccc1 (centres undefined) 70.5%, CC1CC(C)CN(S(=O)(=O)c2cccc(C(=O)N3C(=O)c4cccc(N)c4C3=O)c2)C1 (centres undefined) 30.1%

inhibition, inactive:
Cc1ccc(C)c(NS(=O)(=O)c2c(C)[nH]c(C)c2C(=O)N2CCCCC2)c1 -5.02%, O=C(CN1C(=O)NC2(CCCCC2)C1=O)N1CCN(C(=O)c2cccs2)CC1 -8.73%, Cc1ccc(S(=O)(=O)N2CCN=C2SCc2c(F)cccc2Cl)cc1 4.62%, O=C(CN1C(=O)NC2(CCOc3ccccc32)C1=O)Nc1cccc([N+](=O)[O-])c1 (centres undefined) 5.36%, CCO[C@@H]1OC(C(N)=O)=C[C@H](c2ccc(Br)cc2)[C@H]1CCCO -17.7%, COc1ccccc1C(=O)Nc1nc2nc(-c3ccccc3)cc(=O)n2[nH]1 -2.48%, O=[N+]([O-])c1ccc(CN2CC(N3CC=CC3)CS2(=O)=O)cc1 (centres undefined) -11%, CC1=C(C(=O)OC2CCCCC2)C(c2cccnc2)n2ncnc2N1 (centres undefined) 7.46%, COC(=O)[C@]1(C)CCC[C@@]2(C)C3CC[C@]4(OC(C)=O)C[C@@]3(CCC21)CC4=NO (some centres undefined) 6.55%, O=C(COc1ccccc1Cl)Nc1ccc(C(=O)c2ccc(C(=O)O)cc2)cc1 2.32%, C/C(CC(C)C)=N\Oc1nc(C)cc(C)n1 -7.31%, C=CC(COCc1ccccc1)N(Cc1ccccc1)S(=O)(=O)c1ccccc1Br (centres undefined) 0.84%, O[C@@H]1C[C@H](c2ccccc2)N(Cc2cccs2)C[C@H]1n1cc(C2CC2)nn1 -9.47%, CC(Oc1ccccc1)C(=O)Nc1oc(-c2ccco2)c(-c2ccco2)c1C#N (centres undefined) -14.4%, O=C(N[C@@H](Cc1ccccc1)C(=O)OCc1ccccc1)c1nc[nH]c1C(=O)N[C@@H](Cc1ccccc1)C(=O)OCc1ccccc1 -4.2%, COC(=O)C1=C(C(=O)c2ccc(C)cc2)C(c2ccccc2)n2nnnc2N1 (centres undefined) 2.81%, Cc1cc(NC(=O)CN2CCC(O)(c3cccc(F)c3)CC2)no1 -7.88%, Cc1ccc(C(=O)N/N=C/c2sc(=O)n(Cc3cccc(C(=O)O)c3)c2Cl)cc1 -4.49%, Cc1cc(C)n2nc(C(=O)OCC(=O)N(CCC#N)c3ccc(F)cc3)nc2n1 5.67%, COC(=O)c1ccc(C2NC(=O)NC(C)=C2C(=O)N(C)C)cc1 (centres undefined) -10%, NC(=O)NC(=O)C(OC(=O)CCNS(=O)(=O)c1ccccc1)c1ccccc1 (centres undefined) -7.31%, COc1ccc(C(C(=O)NC(C)(C)C)N(C(=O)Cn2nnc3ccccc32)c2ccc(C(C)=O)cc2)cc1O (centres undefined) 1.81%, CCc1cccc(C)c1NS(=O)(=O)c1c(C)nc2sccn2c1=O 6.35%, Cc1ccnc(NS(=O)(=O)c2ccc(NC(=O)c3oc4ccccc4c3C)cc2)n1 7.08%, CC(C)(C)NC(=O)COC(=O)c1cc(Br)ccc1Cl -6.13%, COc1ccc(NC(C)=O)cc1NC(=O)CN1CCN(C2c3ccccc3-c3ccccc32)CC1 -1.12%, CCN(C(=O)Cc1nc(N)n[nH]1)C1(C(=O)Nc2ccccc2)CCCCC1 -2.08%, O=C(CNc1ccccc1N1CCCC1=O)Nc1cc(Cl)ccc1-n1cncn1 4.89%, CCOc1ccc(CN2CCC(n3nccc3NC(=O)C3CC3)CC2)cc1CO -4.91%, CCCn1nc(Oc2nc(NC(C)C)nc(N(C)C)n2)ccc1=O -6.09%, COC(=O)c1ccccc1N=NNc1ccc([N+](=O)[O-])cc1 2.92%, Cc1ccc(NS(=O)(=O)c2ccc(C(=O)NCCCN3CCOCC3)cc2)cc1 -3.35%, COc1cc2c(cc1OC)C1C(=O)c3cc(OS(C)(=O)=O)c(OC)cc3C1N(C)C2=O (centres undefined) 3.51%, CC(C)Oc1ccc(C2NC(=O)NC2=O)cc1 (centres undefined) -8.11%, O=C(CN1CCOCC1)Nc1c2c(nc3c1CCC3)CCC2 -11.5%, COc1cc(/C=N/NC(=O)Nc2ccccc2)ccc1OCCOc1ccccc1C 9.59%, COc1ccc(OC)c(C(C)NC(=S)Nc2ccc(S(=O)(=O)Nc3ncccn3)cc2)c1 (centres undefined) 2.38%, Cc1ccc(C(=O)Nc2c(-c3ccccc3)[nH][nH]c2=O)cc1 -2.83%, O=C(NCc1ccncc1)C1CCN(C(=O)c2cccc(Cl)c2)CC1 -2.02%, COc1cccc(CC(=O)OCC(=O)NCc2ccc3c(c2)OCO3)c1 9.81%, N#Cc1cc([N+](=O)[O-])ccc1NC(=O)COC(=O)c1cnccn1 -8.54%, CCc1nnc(NC(=O)CSc2nc3c(c(=O)n2-c2ccccc2OC)SCC3)s1 -4.66%, O=C(COc1nsnc1N1CCOCC1)Nc1ccccc1Cl -6.94%, O=[N+]([O-])c1ccc(COc2ccccc2CN2CCOCC2)cc1 -0.03%, COCCCn1c(Cc2csc(Nc3cccc(Cl)c3)n2)nnc1SCC(=O)OC1CCCCC1 -7.45%, CNC(=O)n1ccc(C(=O)N2CCCCC2)n1 1.22%, COc1cccc(C(=O)NNC(=O)/C=C/c2ccccc2)c1 -14.4%, CCN(CCO)C(=S)Nc1cc(C(=O)OC)ccc1C(=O)OC -1.65%, Cc1c(-c2ccccc2)cn2c1-c1ccc(C)n1CC2 -12.5%, O=S(=O)(c1ccc2c(c1)OCCO2)N1CCc2ccccc21 -1.2%, [O-][n+]1onc2c1CCc1[nH]c(-c3ccccc3)nc1-2 -6.67%, COCCNC(=O)C(c1ccc(C)o1)N(Cc1cccs1)C(=O)c1snc(C(N)=O)c1N (centres undefined) -22%, COc1ccccc1C(=O)NCCC(=O)NC1=NCCS1 -0.45%, Cc1cc(C)nc(NC(=O)Nc2ccccc2C(F)(F)F)n1 7.62%, O=C(c1cccc(-n2cccc2)c1)N1CCN(S(=O)(=O)c2ccc(F)cc2)CC1 -0.82%, CC1(C)NC(=O)N(CC(=O)Nc2ccc(-c3ccccc3)cc2)C1=O 4.81%, COc1ccccc1Oc1ccc(N2CC(C(=O)OCC(=O)c3ccc(F)cc3)CC2=O)cc1 (centres undefined) -13.1%, COc1ccc(CCNS(=O)(=O)c2ccc(F)cc2)cc1OC -9.46%, CCCCn1nnnc1C1(C)CCC(=O)N1Cc1ccc(OC)c(OC)c1 (centres undefined) -13.3%, Cc1ccc(N(C(=O)c2sc(C)nc2C)C(C(=O)NC(C)(C)C)c2ccncc2)cc1 (centres undefined) -19.7%, COc1cc(S(=O)(=O)Nc2ncn[nH]2)ccc1Cl 3.73%, Cc1ccc(NC(=O)CCCNC(=O)c2ccc(Cl)cc2)cc1S(=O)(=O)N1CCOCC1 -6.45%, CC(C)(C)C(=O)/C(C#N)=C/c1ccc(O)cc1 -19.2%, CCc1nn(CCCC(=O)Nc2ccc(C)cc2C)c(=O)c2cc3occc3n12 4.65%, O=[N+]([O-])c1ccc(Oc2ccc(F)cc2Br)c2ccncc12 -1.06%, COCCCNC(=O)CN1CCN(Cc2ccccc2Cl)C1=O 5.43%, CC(C)(C)C1CCC(C(=O)NCC(c2cccs2)N2CCOCC2)CC1 (centres undefined) 2.5%, COc1ccc(C(C(=O)NCc2ccccc2)n2c(=O)c(-c3ccccc3)nc3ccccc32)cc1 (centres undefined) -6.05%, CCCCCNC(=O)C(c1ccc(OC)cc1)n1c(=O)c(-c2ccccc2)nc2ccccc21 (centres undefined) -13.6%, CCCCN(CCCC)CCCNC(=O)CN1C(=O)COc2ccc(S(=O)(=O)N3CCC(C)CC3)cc21 -2.68%, COc1ccc(OC)c(CN2C(=O)CCC2(C)C(=O)NC2CCCCCC2)c1 (centres undefined) -0.24%, C[C@@H](NC(=O)c1nc[nH]c1C(=O)N1CCN(C(=O)OC(C)(C)C)CC1)c1ccccc1 1.84%
